# Records with an inconclusive call do not appear. Active and inactive are the calls of the source. The calls were made as follows, unless noted: active = hit-call score of the fitted dose curve at least 0.9, where 1 is the maximum; inactive = score below 0.9.
# How the values were obtained:
# [1] = CCTE_Deisenroth_H295R-HTRF_384WELL_TESTOSTERONE: CCTE's H295R-HTRF Assay Evaluation of Testosterone Concentration, Deisenroth Lab (AID 2284373); conditions: actives raise or lower the signal
# How it was run: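 Testosterone secreted into medium was quantified by direct HTRF immunoassay after a 48 h treatment of H295R adrenocortical cells (nine concentrations, 0.001–100 uM final). Gain or loss fitted relative to DMSO; CellTiter-Glo viability read on same plates.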
# [2] = CCTE_Deisenroth_H295R-HTRF_384WELL_CTOX: Cytotoxicity Assessment in CCTE's H295R-HTRF Assay, Deisenroth Lab (AID 2284380; active = hit-call score of the fitted dose curve at least 0.9, where 1 is the maximum)
# How it was run: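 H295R adrenocortical carcinoma cells plated 24 h, then exposed 48 h to nine-point series 0.001–100 uM final, triplicate, n=5. ATP measured by CellTiter-Glo 2.0 luminescence on same plates after medium collection; loss versus DMSO.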
# [3] = system: SRY-box transcription factor 2 (SOX2) Protein Expression, Deisenroth Lab, SOX2 (gene 6657); test: CCTE_Deisenroth_DEVTOX-GLR_Endo_SOX2: CCTE's DevTox GLR-Endo Assay Evaluation of SRY-box transcription factor 2 (SOX2) Protein Expression, Deisenroth Lab (AID 2284412; active = hit-call score of the fitted dose curve at least 0.9, where 1 is the maximum)
# How it was run: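 RUES2-GLR human pluripotent cells were seeded 24 h, then differentiated 48 h with two chemical exposures 24 h apart. Cells were fixed, nuclei stained and imaged by high-content microscopy. Endpoint is %SOX2+ cells over cell count, minus 0.2% DMSO control; 10-point series 1 nM–200 uM.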
# [4] = system: SRY-box transcription factor 17 (SOX17) Protein Expression, Deisenroth Lab, SOX17 (gene 64321); test: CCTE_Deisenroth_DEVTOX-GLR_Endo_SOX17: CCTE's DevTox GLR-Endo Assay Evaluation of SRY-box transcription factor 17 (SOX17) Protein Expression, Deisenroth Lab (AID 2284413)
# How it was run: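 RUES2-GLR human pluripotent cells were differentiated toward endoderm for 48 h and received two compound doses 24 h apart (1 nM - 200 uM, 10 points). High-content imaging of fixed cells gave the percent SOX17+ cells per cell count, expressed as percent change versus 0.2% DMSO.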
# [5] = system: Brachyury (BRA) Protein Expression, TBXT (gene 6862); test: CCTE_Deisenroth_DEVTOX-GLR_Endo_BRA: CCTE's DevTox GLR-Endo Assay Evaluation of Brachyury (BRA) Protein Expression, Deisenroth Lab (AID 2284417)
# How it was run: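 Read-out: BRA+ cell count divided by total cell count by high-content imaging (5 fields per well), expressed relative to 0.2% DMSO solvent control. RUES2-GLR cells dosed twice over a 48 h differentiation; concentrations 1 nM - 200 uM.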
# [6] = CCTE_Deisenroth_DEVTOX-GLR_Endo_CellCount: Viability Assessment in CCTE's DevTox GLR-Endo Assay, Deisenroth Lab (AID 2284420)
# How it was run: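 Measured 48 h after dosing: fluorescent nuclei counted by imaging in human RUES2-GLR cells under defined differentiation media, tested at 1 nM - 200 uM. Values are percent cell-count change relative to 0.2% DMSO.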
# [7] = system: SRY-box transcription factor 17 (SOX17) Protein Expression, Deisenroth Lab, SOX17 (gene 64321); test: CCTE_Deisenroth_DEVTOX-GLR_Pluri_SOX17: CCTE's DevTox GLR-Pluri Assay Evaluation of SRY-box transcription factor 17 (SOX17) Protein Expression, Deisenroth Lab (AID 2284427; active = hit-call score of the fitted dose curve at least 0.9, where 1 is the maximum)
# How it was run: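 Using an inducible fluorescent SOX17 reporter in human pluripotent RUES2-GLR cells, compounds (1 nM - 200 uM) were given twice over 48 h differentiation. Percent SOX17+ cells minus DMSO control came from high-content image analysis.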
# [8] = system: SRY-box transcription factor 2 (SOX2) Protein Expression, Deisenroth Lab, SOX2 (gene 6657); test: CCTE_Deisenroth_DEVTOX-GLR_Pluri_SOX2: CCTE's DevTox GLR-Pluri Assay Evaluation of SRY-box transcription factor 2 (SOX2) Protein Expression, Deisenroth Lab (AID 2284428)
# How it was run: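 Percent SOX2+ RUES2-GLR cells, determined by fluorescence microscopy after 48 h and two 24-h-interval chemical exposures spanning 1 nM–200 uM, served as the endpoint. Values are expressed relative to 0.2% DMSO; total cell counts assessed viability.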
# [9] = system: Brachyury (BRA) Protein Expression, Deisenroth Lab, TBXT (gene 6862); test: CCTE_Deisenroth_DEVTOX-GLR_Pluri_BRA: CCTE's DevTox GLR-Pluri Assay Evaluation of Brachyury (BRA) Protein Expression, Deisenroth Lab (AID 2284429; active = hit-call score of the fitted dose curve at least 0.9, where 1 is the maximum)
# How it was run: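 RUES2-GLR human pluripotent cells differentiated 48 hours with two chemical exposures 24 hours apart, 10-point series 1 nM–200 uM. Fixed, nuclear-stained, imaged; endpoint is percent BRA+ cells minus 0.2% DMSO control.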
# [10] = CCTE_Deisenroth_DEVTOX-GLR_Pluri_CellCount: Viability Assessment in CCTE's DevTox GLR-Pluri Assay Evaluation of Total Cell Counts, Deisenroth Lab (AID 2284430)
# How it was run: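 RUES2-GLR human pluripotent cells, seeded 24 h, then differentiated 48 h with two chemical exposures 24 h apart; 10-point series 1 nM - 200 uM. Fixed, nuclear-stained, imaged (5 fields/well); nuclei count as % change vs 0.2% DMSO.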
smiles,measurement,setting,value
Clc1ccccc1C(c1ccccc1)(c1ccccc1)n1ccnc1,AC50,[1],0.117 µM (active)
same,outcome,[2],inactive
O=c1c(-c2ccc(O)cc2)coc2cc(O)cc(O)c12,AC50,[1],6.78 µM (active)
same,outcome,[2],inactive
CC/C(=C(/CC)c1ccc(O)cc1)c1ccc(O)cc1,AC50,[3],2.78 µM (active)
same,AC50,[4],0.65 µM (active)
same,AC50,[5],0.891 µM (active)
same,AC50,[6],1.58 µM (active)
same,AC50,[7],1.83 µM (active)
same,AC50,[8],7.85 µM (active)
same,AC50,[9],1.9 µM (active)
same,AC50,[10],1.45 µM (active)
OCCO,outcome,[4],inactive
same,outcome,[5],inactive
same,outcome,[6],inactive
same,outcome,[8],inactive
same,outcome,[9],inactive
same,outcome,[10],inactive
CCCCOC(=O)c1ccc(O)cc1,outcome,[1],inactive
same,outcome,[2],inactive
same,AC50,[3],152 µM (active)
same,AC50,[4],56.3 µM (active)
same,AC50,[5],66.5 µM (active)
same,AC50,[6],37.9 µM (active)
same,AC50,[7],51.6 µM (active)
same,AC50,[8],21.6 µM (active)
same,AC50,[9],89.2 µM (active)
same,AC50,[10],19.8 µM (active)
CC(=O)N1CCN(c2ccc(OC[C@H]3CO[C@](Cn4ccnc4)(c4ccc(Cl)cc4Cl)O3)cc2)CC1,AC50,[1],0.947 µM (active)
same,outcome,[2],inactive
CO[C@H]1/C=C/O[C@@]2(C)Oc3c(C)c(O)c4c(O)c(c(/C=N/N5CCN(C)CC5)c(O)c4c3C2=O)NC(=O)/C(C)=C\C=C\[C@H](C)[C@H](O)[C@@H](C)[C@@H](O)[C@@H](C)[C@H](OC(C)=O)[C@@H]1C,AC50,[3],83.6 µM (active)
same,AC50,[4],70.3 µM (active)
same,AC50,[5],88.8 µM (active)
same,AC50,[6],41.5 µM (active)
same,AC50,[7],137 µM (active)
same,outcome,[8],inactive
same,AC50,[9],59.9 µM (active)
same,AC50,[10],19.8 µM (active)
